Screening data as filed in PubChem.
Many of the other results were omitted from the sample, so hits are more common in it than they were.
NOMO-1 viab = STK33 inhibitor candidate reducing NOMO-1 cell viability | NOMO-1 AML viability, CellTiter-Glo luminescence, 72 h | inhibition, % (no concentration beside the values) | 7.5% of 37,000 active | AID 2330; in the data active = inhibition above about 80%
ROS inducer = cancer cell ROS induction | 2% of 46,000 active | ROS induction (% of piperlongumine), % at 10 µM | U2OS ROS induction, H2DCF-DA fluorescence; in the data active = ROS induction above about 79%, passing the limit was not always enough;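 also: 0% = DMSO vehicle median and 100% = reference compound median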
PD-1 reverse act = activators reversing PD-1 mediated T-cell inhibition; primary human CD4 T cells, PD-L1 beads, CellTiter-Glo 96 h; 29,000 tested, under 10 active; activation, % (test concentration not listed); call rule not given here;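 also: 0% = median vehicle wells and 100% = positive control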
* = called active by the depositor; ? = inconclusive; nt = not tested or not shown.

SMILES	NOMO-1 viab	ROS inducer	PD-1 reverse act
COC(=O)c1cccc(NC(=O)CN(c2ccc(F)c(Cl)c2)S(C)(=O)=O)c1C	105.9*	-8.3	-2.3
CC(C)NC(=O)CCCn1c(=S)[nH]c2ccc(Br)cc2c1=O	nt	0.8	nt
COc1ccc(NC(=O)Nc2cccc3c2O[C@@H](CN(C)Cc2ccc(Oc4ccccc4)cc2)[C@@H](C)CN([C@@H](C)CO)C3=O)cc1	68.2	36.7	-1.7
Cc1noc(C)c1NC(=O)Nc1ccc2c(c1)CC(=O)N([C@H](C)CO)C[C@@H](C)[C@H](CN(C)S(C)(=O)=O)O2	-31.7	32.7	0.2
COc1c(O[C@@H]2O[C@H](CO)[C@@H](O)[C@H](O)[C@H]2O)cc2c(c1OC)-c1ccc(SC)c(=O)cc1C(NC(C)=O)CC2 (some centres undefined)	-6.7	0.7	1.0
COC(=O)c1ccccc1NC(=S)N1CCCCC1	nt	-9.4	nt
CC(C)NC(=O)N(C)C[C@H]1Oc2ccc(NC(=O)Nc3ccc4c(c3)OCO4)cc2CC(=O)N([C@@H](C)CO)C[C@@H]1C	-19.8	-6.2	-1.0
CC(C)NC(=O)N(C)C[C@@H]1Oc2ccc(NC(=O)Nc3ccc4c(c3)OCO4)cc2CC(=O)N([C@H](C)CO)C[C@H]1C	11.5	125.9*	1.1
O=C(Oc1ccc2cc(OC(=O)c3ccccc3)ccc2c1)c1ccccc1	-3.2	2.0	0.1
C[C@H](CO)N1C[C@H](C)[C@H](CN(C)Cc2ccc(C(=O)Nc3ccccc3N)cc2)Oc2c(cccc2N(C)C)C1=O	124.4*	44.0	0.1
Nc1ccccc1SCc1cccc(Cl)c1F	nt	-16.7	nt
CSc1cccc(NC(=O)c2cc3c(ccc4ccccc43)o2)c1	19.6	4.2	0.6
COc1ccc(OC)c(-n2c(CN3CCC(C(N)=O)CC3)nc3ccccc3c2=O)c1	27.1	4.0	0.6
O=C(CC1(O)C(=O)N(Cc2ccccc2)c2ccc(Br)cc21)c1ccccc1[N+](=O)[O-] (centres undefined)	99.5*	4.9	-0.8
Cc1nc(CS(=O)(=O)c2ccccn2)sc1C(=O)NN	nt	-0.6	nt
CCCNC(=O)Cn1cc2c(n1)CCCCC2	nt	-12.4	nt
CN1CCN(NC(=O)c2ccc(-c3ccccc3)cc2)CC1	nt	-5.2	nt
COc1ccc([Si](C)(C)[C@@H]2[C@@H](CCO)O[C@]3(C(=O)N(Cc4ccc(NC(=O)[C@H](C)O)cc4)c4ccccc43)[C@H]2C)cc1	nt	90.8*	nt
O/N=C(\Cn1cncn1)c1ccc(Cl)cc1Cl	19.6	7.6	0.2
COc1ccc(NC(=O)Nc2cccc3c2O[C@@H](CN(C)Cc2ccc(Oc4ccccc4)cc2)[C@@H](C)CN([C@H](C)CO)C3=O)cc1	116.8*	48.5	-4.1
COC(=O)CN1C(=O)/C(=C\c2ccc(O)cc2)SC1=S	nt	0.9	nt
CCOC(=O)c1ccc(Nc2c(C(=O)OCC)cnc3ccccc23)cc1	nt	98.6*	nt
C=C(C)[C@@H]1Cc2c(ccc3c2O[C@H]2COc4cc(OC)c(OC)cc4[C@@]2(O)C3=O)O1	116.8*	33.4	-2.6
C=CCNC(=O)CC1CCCCC1	-8.6	7.4	0.0
O=c1cc(N2CCOCC2)oc2c1ccc1ccccc12	17.6	-1.9	-1.4
SMILES	NOMO-1 viab	ROS inducer	PD-1 reverse act
COc1cccc(Cn2c(SCc3ccc(C(=O)NC4CCCC4)cc3)nc3ccncc32)c1	nt	19.4	nt
CC(C)(C)c1ccc(S(=O)(=O)N2CCN(c3ccc([N+](=O)[O-])c(NCc4cccnc4)c3)CC2)cc1	8.2	98.4*	-3.8
CCC12CN3CC(CC)(CN(C1)C(=O)c1ccccc1C3=O)C2=O	nt	-12.0	nt
CC(C)(C)C(=O)CSc1ncnc2sc3c(c12)CCCC3	19.6	30.0	-2.4
CC(C)NC(=O)Nc1ccc2c(c1)CC(=O)N([C@H](C)CO)C[C@@H](C)[C@@H](CN(C)Cc1ccc(Cl)c(Cl)c1)O2	42.6	28.4	-1.4
CCOC(=O)CSc1nc(NC#N)nc(N(CC)CC)n1	nt	10.3	nt
CC(Oc1ccc(C(=O)Nc2ccc(Cl)cc2)cc1)C(=O)Nc1ccc(Br)cc1 (centres undefined)	136.4*	15.6	-13.3
CN(CC(=O)NCc1ccccn1)S(=O)(=O)c1cc(Br)cnc1N	nt	11.5	nt
COCCOC(=O)N1C(=O)[C@@]2(c3cc(C#Cc4ccc(OC)cc4)ccc31)[C@H](c1ccccc1OCCO)N1[C@H](c3ccccc3)[C@H](c3ccccc3)OC(=O)[C@H]1[C@@H]2C(=O)N1CCN(c2ncccn2)CC1	nt	31.6	nt
C=C1C(=O)O[C@@H]2/C=C(/CO)CC/C=C(/C=O)C[C@@H](O)[C@@H]12	108.6*	44.5	-9.6
Cc1cccc(NC(=O)CSc2nnc(-c3cccc(Br)c3)n2-c2ccccc2)c1	32.4	-7.7	-9.9
O=C(Nc1ccc(-c2nc3ccccc3s2)cc1)c1cccc(F)c1	nt	-1.3	nt
C[C@@H]1CCCCO[C@@H](CN(C)Cc2ccc(C(=O)Nc3ccccc3N)cc2)[C@@H](C)CN([C@H](C)CO)C(=O)c2cc(NS(=O)(=O)c3ccc(Cl)cc3)ccc2O1	127.1*	22.5	0.5
CN(C)c1nc(Cl)nc(N(C#N)CN2C(=O)c3ccccc3C2=O)n1	105.4*	167.5*	-0.5
COC(=O)c1ccc(Cl)c(NC(=O)CN(c2cccc(F)c2)S(C)(=O)=O)c1	?	-0.3	-0.8
CC(C)CCNC(=O)Cn1c(SCc2c(F)cccc2Cl)nc2ccncc21	nt	4.8	nt
Cc1ccc(OC(=O)c2ccccc2)c(-n2nc3ccccc3n2)c1	-1.4	-2.7	0.0
COCCOC(=O)N1C(=O)[C@@]2(c3cc(C#CCCO)ccc31)[C@H](C(N)=O)[C@H]1C(=O)O[C@H](c3ccccc3)[C@H](c3ccccc3)N1[C@@H]2c1ccccc1OCCO	nt	15.5	nt
CCCN(CCC)C(=O)c1cc2c(n(-c3ccc(Cl)c(Cl)c3)c1=O)CC(C)(C)CC2=O	nt	2.9	nt
C[C@H]1CN([C@@H](C)CO)C(=O)Cc2cc(NC(=O)Nc3ccc(C(F)(F)F)cc3)ccc2O[C@@H]1CN(C)S(=O)(=O)c1ccc(F)cc1	68.9	-5.8	nt
Cc1ccc(NC(=O)CSc2nnc(-c3ccncc3)n2-c2ccc(Cl)cc2)cc1F	28.7	7.4	-2.3
C[C@H](CO)N1C[C@H](C)[C@H](CN(C)S(=O)(=O)c2cn(C)cn2)Oc2ccc(NC(=O)Nc3ccc(C(F)(F)F)cc3)cc2CC1=O	124.9*	9.1	nt
Cc1noc(C)c1S(=O)(=O)Nc1ccc2c(c1)CC(=O)N([C@H](C)CO)C[C@@H](C)[C@@H](CN(C)Cc1ccc(C(=O)Nc3ccccc3N)cc1)O2	99.8*	3.5	-0.6
O=C(CCC1CCCC1)Nc1ccc2nc3n(c(=O)c2c1)CCCCC3	nt	15.3	nt
Cc1ccc(S(=O)(=O)N2CCN(c3nc(NC4CCCC4)c4ccccc4n3)CC2)cc1	nt	151.6*	nt
COc1cc2nc(N3CCN(C(=O)c4ccco4)CC3)nc(N)c2cc1OC	94.6*	-4.3	2.0
